Source: PubChem BioAssay (NCATS)
Records with an inconclusive call do not appear. Calls of active or inactive are those of the source. Calls follow the shape of the dose curve; as a rule, active = well fitted curve in the direction sought with a large enough effect; inconclusive = small, poorly fitted or top-dose-only effect, or another doubt; inactive = no such curve, though single readings can be large; an effect the other way counts as inactive or inconclusive.

What was measured:
CAOV3 = test: Primary qHTS to identify gynecologic anti-cancer compounds using libraries of approved drugs and bioactive compounds (AID 1345084); conditions: Gynecologic cancer cell panel viability, ATPlite luminescence, 48 h; series mostly up to 57.5 µM; also: nearly all actives have a fitted effect of over 55% in size; as to activity change, negative = cytotoxicity: % is scaled to controls: 0 for no effect and ±100 for the full control effect
Summary of the method: (§1)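 Cytotoxicity screen measuring ATP content by luciferase luminescence. Each compound is applied at five concentrations for 48 h at 37 C with 5% CO2.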

CASKI = test: as above; conditions: Gynecologic cancer cell panel viability, ATPlite luminescence, 48 h; series mostly up to 57.5 µM
Summary of the method: as §1

HeLa = test: as above; conditions: Gynecologic cancer cell panel viability, ATPlite luminescence, 48 h; series mostly up to 57.5 µM
Summary of the method: as §1

Hek293T = test: as above; conditions: Gynecologic cancer cell panel viability, ATPlite luminescence, 48 h, control line for the selectivity index; series mostly up to 57.5 µM
Summary of the method: as §1

JEG-3 = test: as above; conditions: Gynecologic cancer cell panel viability, ATPlite luminescence, 48 h; series mostly up to 57.5 µM
Summary of the method: as §1

OV90 = test: as above; conditions: Gynecologic cancer cell panel viability, ATPlite luminescence, 48 h; series mostly up to 57.5 µM
Summary of the method: as §1

PA-1 = test: as above; conditions: Gynecologic cancer cell panel viability, ATPlite luminescence, 48 h; series mostly up to 57.5 µM
Summary of the method: as §1

Tov-21-G = test: as above; conditions: Gynecologic cancer cell panel viability, ATPlite luminescence, 48 h; series mostly up to 57.5 µM
Summary of the method: as §1

Tov112D = test: as above; conditions: Gynecologic cancer cell panel viability, ATPlite luminescence, 48 h; series mostly up to 57.5 µM
Summary of the method: as §1

SKOV3 = test: as above; conditions: Gynecologic cancer cell panel viability, ATPlite luminescence, 48 h; series mostly up to 57.5 µM
Summary of the method: as §1

Es-2 = test: as above; conditions: Gynecologic cancer cell panel viability, ATPlite luminescence, 48 h; series mostly up to 57.5 µM
Summary of the method: as §1

[1] = qHTS assay to identify inhibitors of the type 1 interferon - major histocompatibility complex class I in skeletal muscle: Counter screen cell viability and HiBit confirmation (AID 1347412); conditions: iHSKM muscle cells + IFN-b, HiBiT or CellTiter-Glo, 24 h; HiBiT; also: nearly all actives have a fitted effect of over 60% in size
Summary of the method: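 After 24 h with human IFN-beta (4 ng/ml) and compound titrations (top 46 uM final, 1:3, 12 points), HLA-B HiBit myoblasts were lysed for either Nano-Glo HiBiT luminescence or CellTiter Glo viability on paired plates.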
Potency is read from the fitted curve at half-maximal effect.

CC(=O)NC(C)c1cnc(-c2cnc(Oc3ccc(OC(C)C)cc3)s2)s1 (configuration not stated)
inactive: Potency (CAOV3) | Potency (CASKI) | Potency (HeLa) | Potency (Hek293T) | Potency (JEG-3) | Potency (OV90) | Potency (PA-1) | Potency (Tov-21-G) | Potency (Tov112D)

N#CSc1cc(SC#N)c(N)nc1N
inactive: activity change, negative = cytotoxicity (CAOV3) -3.29% [at 11.6 µM] | activity change, negative = cytotoxicity (CASKI) 10.8% [at 11.6 µM] | activity change, negative = cytotoxicity (HeLa) -2.58% [at 11.6 µM] | activity change, negative = cytotoxicity (JEG-3) 10.3% [at 11.6 µM] | activity change, negative = cytotoxicity (OV90) 2.64% [at 11.6 µM] | activity change, negative = cytotoxicity (SKOV3) -0.394% [at 11.6 µM] | activity change, negative = cytotoxicity (Tov-21-G) -3.87% [at 11.6 µM]

CCC(C)C(=O)OC1C(C)C2(O)C(C=C(CO)CC3(O)C(=O)C(C)=CC32)C2C(C)(C)C12OC(=O)C(C)C (configuration not stated)
inactive: Potency (CAOV3) | Potency (CASKI) | Potency (HeLa) | Potency (Hek293T) | Potency (JEG-3) | Potency (OV90) | Potency (PA-1) | Potency (SKOV3) | Potency (Tov-21-G) | Potency (Tov112D)

CCc1c[nH]c2ncnc(N3CC[C@](N)(CNC(=O)c4ccc(F)cc4F)C3)c12
inactive: Potency (CAOV3) | Potency (CASKI) | Potency (Es-2) | Potency (HeLa) | Potency (JEG-3) | Potency (Tov112D)
active: Potency (Hek293T) 1.41 µM | Potency (Tov-21-G) 1 µM

CC(C)(C)c1ccc(NC(=O)N2CCN(c3ncccc3Cl)CC2)cc1
inactive: Potency (CAOV3) | Potency (CASKI) | Potency (Es-2) | Potency (HeLa) | Potency (JEG-3) | Potency (Tov-21-G) | Potency (Tov112D)
active: Potency (SKOV3) 22.4 µM

CC12CCC(OC3OC(CO)C(O)C(O)C3OC3OC(CO)C(O)C(O)C3O)CC1CCC1C2CCC2(C)/C(=C3/COC(=O)C3)CCC12O (configuration not stated)
inactive: Potency (CAOV3) | Potency (CASKI) | Potency (Es-2) | Potency (HeLa) | Potency (Hek293T) | Potency (JEG-3) | Potency (PA-1) | Potency (SKOV3)

C/C=C(\C)C(=O)O[C@@H]1[C@@H](C)[C@]2(O)[C@@H]3C=C(C)C(=O)[C@H]3CC(CO)=C[C@H]2C2C(C)(C)[C@@]21OC(=O)C(C)CC (some centres not stated)
inactive: Potency (CAOV3) | Potency (CASKI) | Potency (HeLa) | Potency (Hek293T) | Potency (PA-1) | Potency (SKOV3) | Potency (Tov-21-G) | Potency (Tov112D)
active: Potency (Es-2) 0.355 µM

C=C1CO[C@@]2(O[C@H]3CC4C5CC=C6C[C@@H](O)C[C@@H](O[C@@H]7OC[C@H](O)[C@H](O[C@@H]8OC[C@@H](O)[C@H](O)[C@H]8O)[C@H]7O[C@@H]7O[C@@H](C)[C@H](OC(C)=O)[C@@H](OC(C)=O)[C@H]7OC(C)=O)[C@]6(C)C5CC[C@]4(C)[C@@H]3[C@@H]2C)[C@@H](O)[C@H]1OC1OC(C)C(O)C(O)C1O (some centres not stated)
inactive: activity change, negative = cytotoxicity (CAOV3) -13% [at 6.55 µM] | activity change, negative = cytotoxicity (CASKI) -16.5% [at 6.55 µM] | activity change, negative = cytotoxicity (Es-2) -0.0762% [at 6.55 µM] | activity change, negative = cytotoxicity (HeLa) -7.77% [at 6.55 µM] | activity change, negative = cytotoxicity (Hek293T) -3.45% [at 6.55 µM] | activity change, negative = cytotoxicity (JEG-3) -10.9% [at 6.55 µM]
active: Potency (OV90) 2.82 µM | Potency (PA-1) 3.55 µM | Potency (Tov112D) 3.55 µM

Cc1cc(F)c(C(=O)Nc2cccc(-c3nncn3C(C)C)n2)cc1-n1cnc(C2CC2)c1
inactive: Potency (CAOV3) | Potency (CASKI) | Potency (Es-2) | Potency (Hek293T) | Potency (JEG-3) | Potency (OV90) | Potency (PA-1) | Potency (SKOV3) | Potency (Tov-21-G) | Potency (Tov112D)

Cc1ccc(S(=O)(=O)NCc2ccc(C(=O)NCCN(Cc3ccccc3)C(C)C)cc2)cc1
inactive: Potency (CAOV3) | Potency (CASKI) | Potency (HeLa) | Potency (Hek293T) | Potency (JEG-3) | Potency (PA-1) | Potency (Tov-21-G) | Potency (Tov112D)

CC(C)S(=O)(=O)NC[C@@H]1CC(c2ccc(N3CCCC3)c(F)c2)=NO1
inactive: Potency (CAOV3) | Potency (CASKI) | Potency (Es-2) | Potency (HeLa) | Potency (JEG-3) | Potency (PA-1) | Potency (Tov-21-G) | Potency (Tov112D)

CC(CCC1(O)OC2CC3C4CC=C5CC(O[C@@H]6O[C@H](CO)[C@@H](O[C@@H]7O[C@@H](C)[C@H](O)[C@@H](O)[C@H]7O)[C@H](O)[C@H]6O[C@@H]6O[C@@H](C)[C@H](O)[C@@H](O)[C@H]6O)CCC5(C)C4CCC3(C)C2C1C)CO[C@@H]1O[C@H](CO)[C@@H](O)[C@H](O)[C@H]1O (some centres not stated)
inactive: activity change, negative = cytotoxicity (CAOV3) -11% [at 11.6 µM] | activity change, negative = cytotoxicity (CASKI) 1.54% [at 11.6 µM] | activity change, negative = cytotoxicity (Es-2) 4.17% [at 11.6 µM] | activity change, negative = cytotoxicity (HeLa) -7.05% [at 11.6 µM] | activity change, negative = cytotoxicity (Hek293T) 4.44% [at 11.6 µM] | activity change, negative = cytotoxicity (JEG-3) 10.4% [at 11.6 µM] | activity change, negative = cytotoxicity (OV90) -6.71% [at 11.6 µM] | activity change, negative = cytotoxicity (Tov-21-G) -14.2% [at 11.6 µM] | activity change, negative = cytotoxicity (Tov112D) -1.44% [at 11.6 µM]

COc1cc(N2CCC(N)CC2)ccc1Nc1ncc(Cl)c(-c2c[nH]c3ccccc23)n1
active: Potency (CAOV3) 22.4 µM | Potency (CASKI) 28.2 µM | Potency (HeLa) 3.98 µM | Potency (PA-1) 15.8 µM | Potency (SKOV3) 5.01 µM | Potency (Tov-21-G) 8.91 µM | Potency [1] 5.57 µM
inactive: Potency (Es-2) | Potency (JEG-3)

C/C=C(\C)C(=O)OC1C(C)C2(O)C(C=C(CO)CC3(O)C(=O)C(C)=CC32)C2C(C)(C)C12OC(=O)C(C)C (configuration not stated)
inactive: Potency (CAOV3) | Potency (CASKI) | Potency (Es-2) | Potency (HeLa) | Potency (Hek293T) | Potency (OV90) | Potency (PA-1) | Potency (SKOV3) | Potency (Tov-21-G) | Potency (Tov112D)

O=C(NCCCCN1CCN(c2cccc(Cl)c2Cl)CC1)c1cc2ccccc2s1
inactive: Potency (CAOV3) | Potency (CASKI) | Potency (Es-2) | Potency (HeLa) | Potency (Hek293T) | Potency (OV90) | Potency (PA-1) | Potency (SKOV3) | Potency (Tov-21-G) | Potency (Tov112D)

O=c1[nH]c([C@@H]2CCCN2)nc2c1oc1ccc(Cl)cc12
inactive: Potency (CAOV3) | Potency (CASKI) | Potency (Es-2) | Potency (Hek293T) | Potency (JEG-3) | Potency (OV90) | Potency (PA-1) | Potency (SKOV3) | Potency (Tov-21-G) | Potency (Tov112D)
